Measurements reported in PubChem BioAssay AID588456 (National Center for Advancing Translational Sciences (NCATS), 2011).
Among all 390,000 compounds or so, about 55 (0.01%) were called active. The call rests on the fitted dose curve; in most records, active means well fitted inhibition curve with a large enough effect; inconclusive means small, poorly fitted or top-dose-only effect; inactive means no such curve, though single readings can be large or run the other way. These entries were drawn from the full list.

Molecular target: Thioredoxin reductase 1, cytoplasmic (Rattus norvegicus) (UniProt O89049)
Test: qHTS Assay for Substrates of Mammalian Selenoprotein Thioredoxin Reductase 1 (TrxR1): qHTS; further: nearly all actives have a fitted effect of over 50% in size
Conditions: purified TrxR1 substrate turnover, NADPH consumption readout; series mostly up to 114 µM
Text: The selenoprotein thioredoxin reductase (TrxR; EC 1.8.1.9) is a FAD containing homodimeric pyridine nucleotide-disulfide oxidoreductase with many cellular roles. Together with NADPH and its prime substrate thioredoxin (Trx), the enzyme forms the core of the Trx system. The mammalian Trx system exerts a wide spectrum of functions including redox regulation, antioxidant defense, regulation of transcription factors as well as support of cell growth and replication. Many of these functions involve the reduction of Trx, which may subsequently reduce a number of different substrates including ribonucleotide reductase, peroxiredoxins or NFkB. Mammalian TrxR itself also has a broad substrate specificity, reducing both protein and non-protein substrates, including low molecular weight compounds such as dehydroascorbate, lipoic acid, ubiquinone, and juglone. In addition, several drugs in clinical use for anticancer treatment are indeed known to target TrxR1.
This BioAssay is a validation of an NADPH fluorescence-based, dual-purpose qHTS rTrxR1 assay designed to find potential inhibitors and substrates of rTrxR1. For this particular BioAssay, actives are potential substrate. See related BioAssay for inhibition data deposition.
NIH Molecular Libraries Probe Production Network [MLPCN]
NIH Chemical Genomics Center [NCGC]
Assay Provider: Elias Arner, Karolinska Institute
Assay protocol: 2 uL of reagents (buffer in column 4 as negative control and 90 nM rTrxR1 in columns 1-3 and 5-48) were dispensed into Greiner black solid-bottom 1,536-well assay plates, followed by 1 uL of NADPH (400 uM final concentration) to each well. The plates were centrifuged at 1000 rpm for 15 seconds and subsequently incubated for 5 min at room temperature (~22 deg C) to allow for rTrxR1 reduction. Compounds (23 nL) were then transferred via Kalypsys pin tool equipped with 1536-pin array (10 nL slotted pins, V&P Scientific, San Diego, CA). In addition, a duplicate 2-fold serial dilution of the control compounds auranofin, a known gold-based TrxR1 inhibitor, and juglone (5-hydroxy-1,4-naphthoquinone), a natural TrxR1 substrate, were pin-transferred to columns 2 and 3, respectively. After incubation for 15 min at room temperature (~22 deg C), 1 uL of selenite (400 uM final concentration) were dispensed to each well. The plate was immediately transferred to a ViewLux high-throughput CCD imager (PerkinElmer), wherein kinetic measurements of NADPH fluorescence (Ex 340 nm, Em 450 nm) were acquired (8 minute kinetic read, see Table 1). Read 1 was utilized to assess the capacity of a compound to serve as an rTrxR1 substrate, i.e. a decrease in NADPH fluorescence compared to the no-compound background is an indication of a substrate behavior for that particular compound. For inhibitory activity of a compound, delta values, computed as the difference in fluorescence intensity between the first and last reads of an 8-minute time kinetic window, were used. All reagents were diluted in an assay buffer consisting of 50 mM Tris-HCl, pH 7.5, 2 mM EDTA, and 0.01% Tween-20.
Throughout the screen, reagent bottle and all liquid lines were made light-tight to minimize reagent degradation. All screening operations were performed on a fully integrated robotic system (Kalypsys, San Diego, CA) containing one RX-130 and two RX-90 anthropomorphic robotic arms (Staubli, Duncan, SC). Library plates were screened starting from the lowest and proceeding to the highest concentration, and a 'double-pinning' step of the highest concentration was required to access higher concentrations of compounds. Vehicle-only plates, with DMSO being pin-transferred to the columns 5-48, were inserted uniformly at the beginning and the end of each library in order to monitor and record any shifts in the background, which can be affected by reagent dispensers or loss in enzyme activity over time. […]
On the % scale 0 is the no-effect control and ±100 the full control effect.

Thioredoxin reductase 1, cytoplasmic (Rattus norvegicus), sequence (O89049 whole entry, looked up): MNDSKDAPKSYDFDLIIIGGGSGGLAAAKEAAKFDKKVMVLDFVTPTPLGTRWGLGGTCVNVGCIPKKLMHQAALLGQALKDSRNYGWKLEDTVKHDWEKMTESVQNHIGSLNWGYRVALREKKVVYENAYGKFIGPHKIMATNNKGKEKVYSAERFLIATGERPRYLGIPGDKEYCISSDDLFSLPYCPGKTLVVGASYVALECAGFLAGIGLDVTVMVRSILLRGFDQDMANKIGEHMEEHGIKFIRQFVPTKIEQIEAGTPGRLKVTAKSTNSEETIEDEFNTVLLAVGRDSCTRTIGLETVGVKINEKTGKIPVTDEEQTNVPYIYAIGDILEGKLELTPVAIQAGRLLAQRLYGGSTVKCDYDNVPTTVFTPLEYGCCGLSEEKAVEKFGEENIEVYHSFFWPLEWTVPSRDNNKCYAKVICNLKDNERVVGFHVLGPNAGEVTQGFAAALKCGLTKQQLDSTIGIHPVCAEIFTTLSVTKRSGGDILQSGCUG

Activity change, negative = substrate turnover, inactive:
O=C(O)c1c(Br)c(Br)c(Br)c(Br)c1C1c2ccc(O)cc2Oc2cc(O)ccc21
O=C(NCCCO)C(=O)Nc1c2c(nn1-c1ccc(F)cc1)CSC2
C(=Nc1ccc(/C=C/c2ccnc3ccccc23)cc1)c1cc2c3c(c1)CCCN3CCC2
Cc1ccc2nc3c(cc(C(=O)NC4CCCCC4)c(=N)n3C(C)C)c(=O)n2c1
Cc1ccc(CN(C(=O)COc2ccc(Cl)cc2C)C2CCS(=O)(=O)C2)o1 (stereo not given)
CCOc1n[nH]c(-c2ccccc2)n1
COc1ccc(CCNC(=O)CCCCn2c(=O)c3ccccc3n(Cc3ccccc3C)c2=O)cc1OC
CS(=O)c1ccc(/C=C2\C=Cc3ccccc32)cc1 (stereo not given) 1.35% [at 0.0914 µM]
COc1ccccc1NC(=O)C1=C(C)Nc2ncnn2C1c1sccc1C (stereo not given)
Cc1ccc(C2C=C(c3ccc(Cl)cc3)Nc3nc(NC(=O)CCC(=O)O)nn32)cc1 (stereo not given)
C/C=C/NNC(=O)Cc1ccc(OC)cc1
CCOC(=O)c1ccc(NC(=O)CCS(=O)(=O)c2ccc3c(c2)oc(=O)n3C)cc1
COCCCNC(=O)c1ccc(NC(=O)c2nsc3ccccc23)cc1
CC1(C)C=Cc2c(ccc(C(=O)/C=C/c3ccccc3)c2O)O1
CCN(CC)/[N+]([O-])=N/OCOC(=O)Cc1c(C)n(C(=O)c2ccc(Cl)cc2)c2ccc(OC)cc12 12.6% [at 0.457 µM]
CC(=O)/C(C)=N/O
COc1ccc(CN(Cc2ccccc2)C(=O)c2ccc(O)cc2)cc1COc1ccc(NC(C)=O)cc1
O=C(CSc1nc2c(c(=O)[nH]1)CN(Cc1ccc(F)cc1)CC2)Nc1ccccc1Cl
O=C(COc1ccccc1)OCc1cc(=O)n2nc(-c3cccs3)sc2n1
Cc1cccc(NC(=O)COC(=O)c2ccccc2OCc2cccc(Br)c2)c1
CN(C)C1=C2C=CC=CC2/C(=C2/C=Cc3ccccc32)C=C1 (stereo not given)
CSc1nc(-c2ccccc2Cl)nc2c1Cc1c(CO)cnc(C)c1O2
CN(C)c1ccc(/C=C/c2sc3ccccc3[n+]2C)cc1
Cc1cccc(NC(=O)c2ccc3nc(C(C)C)oc3c2)c1C
O=C(Nc1ccccc1C(F)(F)F)c1nc(S(=O)(=O)Cc2ccccc2F)ncc1Cl
CN(C)c1ccc(/C=C/C=C/c2ccnc3ccccc23)cc1
CCCCCCC1(C)NC(c2ccc3c(c2)OCO3)=CC(c2ccccc2O)N1 (stereo not given)
SCc1nc2ccc(Cl)cc2[nH]1
Cc1ccc2nc(COc3cccc(NC(=O)Nc4ccc(C)c(Cl)c4)c3)cc(=O)n2c1
O=C1C[C@H]2C=CCc3cccc(c32)CN1Cc1ccccc1
O=C1CCC[C@@H]2C[C@@]3(C[C@@H]4CCN1[C@H]24)Nc1ccccc1NC3=NCc1ccccc1
CCCCOc1ccc(CN2C(=O)C(=O)c3cc(Br)cc(C)c32)cc1OC
CCN(CC)c1ccc(/C=C/c2c(C)cnc3ccc(C)cc23)cc1
CCOc1ccc(CCNC(=O)Cn2nc(CC)n3c(cc4sc(CC)cc43)c2=O)cc1OCC
CCC(C)N(c1ccc(/C=C/c2ccnc3ccccc23)cc1)C(C)CC (stereo not given)
O=C(COc1ccccc1C(=O)Nc1ccccc1)Nc1cccc(F)c1
CCCCOc1ccc(C(=O)NO)cc1
Cc1ccc(-c2nc(=N)sn2Cc2ccccc2)cc1
C[N+]1(CC(=O)c2cccs2)CCOCC1
COc1ccccc1OCCNCC(O)COc1cccc2[nH]c3ccccc3c12 (stereo not given)
CN(C)c1ccc(/C=c2\[nH]c(=O)/c(=C/c3ccc(N(C)C)cc3)[nH]c2=O)cc1
Cc1ccc(-n2nc(C)c(C(=O)O)c2-n2cccc2)cc1
OC(CBr)CN1CCCCC1 (stereo not given)
O=C(O)/C(=C/c1c(C(=O)O)[nH]c2cc(Cl)cc(Cl)c12)c1ccccc1
Cc1ccc(-c2nnc(Nc3ccc(OCC(N)=O)cc3)c3ccccc23)cc1S(=O)(=O)NCC1CCCO1 (stereo not given)
CCc1cccc(NC(=O)c2cnc(N3CCOCC3)c3ccccc23)c1
CCC(=O)N1CCc2cc(Br)cc(S(=O)(=O)NCc3ccc(Cl)cc3)c21
Cc1cc2oc(C(=O)N(Cc3ccc(Cl)cc3)Cc3ccco3)c(C)c2cc1Cl
O=C(C[n+]1ccncc1)c1ccc2c(c1)CCCC2
CNCCCOc1cc2nc(N3CCCN(C)CC3)nc(NC3CCN(C)CC3)c2cc1OC
C=CCNC(=O)c1ccc2nc(-c3ccco3)c(-c3ccco3)nc2c1
Clc1cccc[n+]1CCCC[n+]1ccccc1Cl
Cc1ccc(NC(=O)c2ccc3[nH]c(C)cc(=O)c3c2)c(C)c1
O=C(COC(=O)c1ccccc1OCCOc1ccccc1)Nc1cccc(Br)c1
O=C1CC(c2ccc(F)cc2F)c2cc3c(cc2N1)OCO3 (stereo not given)
NS(=O)(=O)c1ccc(NC(=O)CSc2nnc3c(n2)[nH]c2ccccc23)cc1
COc1cc2[nH]c(C)c(CCN3CCN(c4ccccc4)CC3)c2cc1OC
COc1ccc(CCNC(=O)CCCn2c(=O)c3ccccc3n(Cc3ccc(C)cc3)c2=O)cc1OC
Cc1ccc(-c2cc(N)n(Cc3cccc(Cl)c3)n2)cc1
Oc1ccc(Cn2cc[nH]c2=S)cc1
OCC(O)C(O)C(O)C(O)C=Nc1ccc(/C=C/c2ccnc3ccccc23)cc1 (stereo not given) 5.9% [at 0.0914 µM]
CC(C)CNc1ncnc2c1nnn2C
CCN1CCN(c2ccc(/C=C/c3ccnc4ccccc34)cc2)CC1
CCC(C(=O)Nc1cccc(-c2nc3cccnc3s2)c1C)c1ccccc1 (stereo not given)
COC(=O)c1scc(-c2ccccc2)c1S(=O)(=O)Nc1ccccc1
C(=Nc1ccc(/C=C/c2ccnc3ccccc23)cc1)Nc1ccc(/C=C/c2ccnc3ccccc23)cc1
COc1cc2nc(N3CCCN(C)CC3)nc(NC3CC3)c2cc1OC
Cc1ccc(Cl)cc1NC(=O)NC1COc2ccccc2C1 (stereo not given)
O=C(NCc1ccccc1)c1cccc(NC(=O)N2CCSc3ncccc32)c1
CC1(C)CC(=O)c2cc(C(=O)NCc3ccccc3)c(=O)[nH]c2C1
CCCCCCCNc1ccc(/C=C/c2ccnc3ccccc23)cc1
O=C(CC1Oc2ccc(Cl)cc2NC1=O)NCc1ccccc1 (stereo not given)
CSc1cccc(NC(=O)CN2C(=O)CCc3cc(S(=O)(=O)N4CCCCC4)ccc32)c1
Cc1ccc(NC2=C(c3ccc(C(F)(F)F)cc3)C(=O)c3ccccc32)cc1F
CNC(=O)c1ccc(-c2nc(CN3CCc4ccccc43)c(C)o2)cc1
O=C(c1ccco1)N(Cc1cccs1)c1ccc(O)cc1
S=c1[nH]c(=S)c2n[nH]nc2[nH]1 -1.94% [at 0.0914 µM]
CC(C)(C)c1ccc(C(=O)C[N+]2(C)CCCc3ccccc32)cc1 (stereo not given)
O=C(O)C1=C/C(=C/C=[N+]2c3cc(O)c(O[C@H]4OC(CO)[C@@H](O)[C@@H](O)[C@@H]4O)cc3C[C@@H]2C(=O)[O-])C[C@H](C(=O)O)N1 (stereo not given in full)
CC1CC(C)CN(c2oc(-c3ccc(OCc4ccc(Cl)cc4)cc3)nc2C#N)C1 (stereo not given) 6.36% [at 0.0914 µM]
c1ccc(Cn2nnc3c(N4CCCCC4)ncnc32)cc1
CCC(=O)N1CCc2cc(S(=O)(=O)NC(C(=O)NCCc3ccc(C)cc3)C(C)C)ccc21 (stereo not given)
OCCNc1ncnc2oc(-c3ccco3)c(-c3ccco3)c12
O=[N+]([O-])c1ccc(/C=C/c2ccc3cccnc3c2)cc1
Cc1ccc(-c2nc3ccccn3c2Nc2ccc(F)cc2)o1
O=C(Nc1ccc(O)c(-c2nc3ccccc3o2)c1)c1ccc(-c2cccc(Cl)c2)o1
CCc1cccc(NC(=O)CN(C)S(=O)(=O)c2ccc3[nH]c4c(c3c2)CCCC4)c1
COc1cc2nc(C#Cc3nc4cc(OC)c(OC)cc4[nH]3)[nH]c2cc1OC
NC(=O)Nc1ccc(/C=C/c2ccnc3ccccc23)cc1
CCOC(=O)C1CCCN(C(=O)Cn2ncc3c(C)n(Cc4ccc(F)cc4)c(C)c3c2=O)C1 (stereo not given)
COc1ccc(/C=C/c2ccnc3ccccc23)cc1OC
O=C(Nc1ccc([N+](=O)[O-])cc1)c1cnn2c1NC(=C1CC1)C=C2C(F)F
COc1ccc(-c2nc(CN3CCC(C(=O)NCc4ccccc4)CC3)c(C)o2)cc1OC
Cc1c(CCO)sc[n+]1CC(=O)c1ccc2ccccc2c1
CN(C)c1cccc2ccccc12
O=C(Nc1ccc(Cl)cc1)c1cnn2c1NC(=C1CC1)C=C2C(F)F
O=C(Cn1cc(SCc2ccccc2)c2ccccc21)N1CCCCC1
Cc1ccc(C(=O)Nc2ccc(OCc3cc(=O)n4c5c(sc4n3)CCCC5)cc2)cc1
N#Cc1ccc[n+](CC(=O)c2ccc(O)c(O)c2)c1
Cc1ccc(Nc2c(-c3ccc(C)s3)nc3ccccn23)cc1
COc1ccc(S(=O)(=O)Nc2cccc3cccnc23)c(N)c1
Cc1cccc(-c2nnc(SC(C)C(=O)Nc3ccccc3)n2C)c1 (stereo not given)
CCn1c(C)c(C)c2cc(C(=O)NCCc3cc(OC)ccc3OC)ccc21
Cc1csc[n+]1CCC1CCCCC1
CC(C)(C)C1CCC(NC(=O)c2cnn3c2NC(=C2CC2)C=C3C(F)F)CC1 (stereo not given)
